Counter-ions that a name gives are not always drawn. ± gives the standard deviation of the averaged measurements.
Columns and labels:
[1] = system: Saccharomyces cerevisiae BY4741 SeMeCo community; test: mean cell size (pixel area) (pixels); higher = larger cells; conditions: 10 µM; 24 h; SM minimal medium
Method in brief: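 In this assay, mean cell pixel area per well was obtained from automated confocal images of paraformaldehyde-fixed yeast analysed in Harmony. The cells were a Saccharomyces cerevisiae BY4741 community with four plasmids, each complementing one auxotrophy and carrying a fluorescent marker, grown for 24 h in SM medium with drug at a final 10 µM in 384-well plates. Values are averaged across 3 replicates. Same SeMeCo high-content imaging drug screen: Selleck FDA-approved drugs at 10 µM, 24 h in SM medium, 384-well plates, 3 replicates.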

[2] = system: Saccharomyces cerevisiae BY4741 SeMeCo community; test: z-score of prototroph abundance vs DMSO median; higher = larger share of this subpopulation than in DMSO controls; conditions: 10 µM; 24 h; SM minimal medium; subpopulation (auxotrophy): Prototroph
Method in brief: (§1)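 Subpopulation abundance was reported as a z-score against the median of vehicle wells. The Saccharomyces cerevisiae BY4741 community, carrying four plasmids that each restored one auxotrophy and encoded a distinct fluorescent protein, was grown 24 h in minimal SM medium in 384-well plates holding library drugs at 10 µM final. Cells were paraformaldehyde-fixed and imaged by automated confocal microscopy, with single-auxotroph fluorescent strains used for thresholds and autofluorescence correction.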

[3] = system: Saccharomyces cerevisiae BY4741 SeMeCo community; test: z-score of subpopulation abundance vs DMSO median, subpopulation auxotrophic for M; higher = larger share of this subpopulation than in DMSO controls; conditions: 10 µM; 24 h; SM minimal medium; subpopulation (auxotrophy): M
Method in brief: as §1

[4] = system: Saccharomyces cerevisiae BY4741 SeMeCo community; test: z-score of subpopulation abundance vs DMSO median, subpopulation auxotrophic for L; higher = larger share of this subpopulation than in DMSO controls; conditions: 10 µM; 24 h; SM minimal medium; subpopulation (auxotrophy): L
Method in brief: as §1

[5] = system: Saccharomyces cerevisiae BY4741 SeMeCo community; test: z-score of subpopulation abundance vs DMSO median, subpopulation auxotrophic for H; higher = larger share of this subpopulation than in DMSO controls; conditions: 10 µM; 24 h; SM minimal medium; subpopulation (auxotrophy): H
Method in brief: as §1

[6] = system: Saccharomyces cerevisiae BY4741 SeMeCo community; test: z-score of subpopulation abundance vs DMSO median, subpopulation auxotrophic for LU; higher = larger share of this subpopulation than in DMSO controls; conditions: 10 µM; 24 h; SM minimal medium; subpopulation (auxotrophy): LU
Method in brief: as §1

[7] = system: Saccharomyces cerevisiae BY4741 SeMeCo community; test: z-score of subpopulation abundance vs DMSO median, subpopulation auxotrophic for LM; higher = larger share of this subpopulation than in DMSO controls; conditions: 10 µM; 24 h; SM minimal medium; subpopulation (auxotrophy): LM
Method in brief: as §1

[8] = system: Saccharomyces cerevisiae BY4741 SeMeCo community; test: z-score of subpopulation abundance vs DMSO median, subpopulation auxotrophic for HM; higher = larger share of this subpopulation than in DMSO controls; conditions: 10 µM; 24 h; SM minimal medium; subpopulation (auxotrophy): HM
Method in brief: as §1

[9] = system: Saccharomyces cerevisiae BY4741 SeMeCo community; test: z-score of subpopulation abundance vs DMSO median, subpopulation auxotrophic for HU; higher = larger share of this subpopulation than in DMSO controls; conditions: 10 µM; 24 h; SM minimal medium; subpopulation (auxotrophy): HU
Method in brief: as §1

[10] = system: Saccharomyces cerevisiae BY4741 SeMeCo community; test: z-score of subpopulation abundance vs DMSO median, subpopulation auxotrophic for UM; higher = larger share of this subpopulation than in DMSO controls; conditions: 10 µM; 24 h; SM minimal medium; subpopulation (auxotrophy): UM
Method in brief: as §1

[11] = system: Saccharomyces cerevisiae BY4741 SeMeCo community; test: z-score of subpopulation abundance vs DMSO median, subpopulation auxotrophic for HL; higher = larger share of this subpopulation than in DMSO controls; conditions: 10 µM; 24 h; SM minimal medium; subpopulation (auxotrophy): HL
Method in brief: as §1

[12] = system: Saccharomyces cerevisiae BY4741 SeMeCo community; test: z-score of subpopulation abundance vs DMSO median, subpopulation auxotrophic for HLU; higher = larger share of this subpopulation than in DMSO controls; conditions: 10 µM; 24 h; SM minimal medium; subpopulation (auxotrophy): HLU
Method in brief: as §1

[13] = system: Saccharomyces cerevisiae BY4741 SeMeCo community; test: z-score of subpopulation abundance vs DMSO median, subpopulation auxotrophic for HLM; higher = larger share of this subpopulation than in DMSO controls; conditions: 10 µM; 24 h; SM minimal medium; subpopulation (auxotrophy): HLM
Method in brief: as §1

[14] = system: Saccharomyces cerevisiae BY4741 SeMeCo community; test: z-score of subpopulation abundance vs DMSO median, subpopulation auxotrophic for HUM; higher = larger share of this subpopulation than in DMSO controls; conditions: 10 µM; 24 h; SM minimal medium; subpopulation (auxotrophy): HUM
Method in brief: as §1

[15] = system: Saccharomyces cerevisiae BY4741 SeMeCo community; test: z-score of subpopulation abundance vs DMSO median, subpopulation auxotrophic for LUM; higher = larger share of this subpopulation than in DMSO controls; conditions: 10 µM; 24 h; SM minimal medium; subpopulation (auxotrophy): LUM
Method in brief: as §1

[16] = system: Saccharomyces cerevisiae BY4741 SeMeCo community; test: z-score of subpopulation abundance vs DMSO median, subpopulation auxotrophic for HLUM; higher = larger share of this subpopulation than in DMSO controls; conditions: 10 µM; 24 h; SM minimal medium; subpopulation (auxotrophy): HLUM
Method in brief: as §1

[17] = system: Saccharomyces cerevisiae BY4741 SeMeCo community; test: z-score of subpopulation abundance vs DMSO median, subpopulation auxotrophic for U; higher = larger share of this subpopulation than in DMSO controls; conditions: 10 µM; 24 h; SM minimal medium; subpopulation (auxotrophy): U
Method in brief: as §1

SMILES	mean cell size [1]	z-score of prototroph abundance [2]	z-score of subpopulation abundance [3]	z-score of subpopulation abundance [4]	z-score of subpopulation abundance [5]	z-score of subpopulation abundance [6]	z-score of subpopulation abundance [7]	z-score of subpopulation abundance [8]	z-score of subpopulation abundance [9]	z-score of subpopulation abundance [10]	z-score of subpopulation abundance [11]	z-score of subpopulation abundance [12]	z-score of subpopulation abundance [13]	z-score of subpopulation abundance [14]	z-score of subpopulation abundance [15]	z-score of subpopulation abundance [16]	z-score of subpopulation abundance [17]
CO[C@H]1C[C@@H]2CC[C@@H](C)[C@@](O)(O2)C(=O)C(=O)N2CCCC[C@H]2C(=O)O[C@H]([C@H](C)C[C@@H]2CC[C@@H](OC(=O)C(C)(CO)CO)[C@H](OC)C2)CC(=O)[C@H](C)/C=C(\C)[C@@H](O)[C@@H](OC)C(=O)[C@H](C)C[C@H](C)/C=C/C=C/C=C/1C	14.17 ± 0.036	-18.4	-1.76	-0.9	13.5	4.31	5.51	23.9	28	11.2	15.9	28	21.4	28.7	14.2	31.6	–
OCCN1CCN(CCCN2c3ccccc3Sc3ccc(Cl)cc32)CC1 [Perphenazine]	12.3 ± 0.2	–	-0.42	-0.47	–	0.15	-0.01	0.07	0.72	–	0.11	0.1	0	0.73	0.66	-0.22	–
CC1(C)S[C@@H]2[C@H](NC(=O)[C@H](N)c3ccccc3)C(=O)N2[C@H]1C(=O)O [Ampicillin sodium]	12.3 ± 0.15	0.8	-0.4	0.09	-0.9	0.12	-0.28	-0.71	0.1	-0.31	-0.73	-0.42	-0.99	-0.12	–	-0.67	0.29
CC(C)[C@H](N)C(=O)OCCOCn1cnc2c(=O)nc(N)[nH]c21 [Valaciclovir HCl]	12.3 ± 0.16	0.5	-0.55	-0.06	-0.62	-0.13	-0.74	-0.81	0.53	0.08	-0.27	-0.75	-0.27	0.37	–	-0.14	0.12
C[C@@H]1C/C=C/C=C/C=C/C=C/[C@H](O[C@@H]2O[C@H](C)[C@@H](O)[C@H](N)[C@@H]2O)C[C@@H]2O[C@](O)(C[C@@H](O)C[C@H]3O[C@@H]3/C=C/C(=O)O1)C[C@H](O)[C@H]2C(=O)O [Natamycin]	12.31 ± 0.094	-16.3	-8.99	1.74	12.5	8.63	2.04	8.62	33.6	9.97	22.5	22.7	38.1	25.6	–	40.5	4.12
Cc1c(OCC(F)(F)F)ccnc1C[S@@+]([O-])c1nc2ccccc2[nH]1 [Dexlansoprazole]	12.3 ± 0.13	0.34	-0.04	0.56	1.18	0.17	1.28	0	-0.32	-0.91	0.7	0.19	-0.96	-0.66	–	-0.54	–
CCC[C@@H]1C[C@@H](C(=O)N[C@@H]([C@H]2O[C@H](SC)[C@H](OP(=O)(O)O)[C@@H](O)[C@H]2O)[C@H](C)Cl)N(C)C1 [Clindamycin Phosphate]	12 ± 0.22	-0.33	0.65	-0.86	-0.77	0.78	0.11	0.11	-0.25	1.19	-0.71	-0.85	-0.65	0.81	–	-0.47	0.48
CCOc1ccc2nc3cc(N)ccc3c(N)c2c1 [Ethacridine lactate monohydrate]	12.86 ± 0.11	3.33	5.99	1.84	4.4	-7.71	4.18	5.32	-8.09	-9.56	3.54	-4.38	5.56	-6.59	–	-2.52	-8.13
O=C(O)c1cc(/N=N/c2ccc(O)c(C(=O)O)c2)ccc1O [Olsalazine Sodium]	12.63 ± 0.099	–	-0.62	-0.47	-0.62	-0.37	-0.58	-1.16	-0.74	-1.01	–	-1.31	-1.25	-0.73	-0.7	-0.84	-0.08
COc1ccc2c(c1)c(CC(=O)OCC(=O)O)c(C)n2C(=O)c1ccc(Cl)cc1 [Acemetacin]	12.45 ± 0.094	-0.16	0.01	-1.06	0.66	0.16	-0.54	0.71	0.77	0.2	0.11	-0.64	-0.3	0.69	-0.15	-0.61	–
